Bioassay records (PubChem BioAssay)
In the library only some 1.2% were active in any assay of this set; here they are far more common.
IL1B NFkB inh = inhibitors of IL-1B driven NFkB p65 nuclear import, primary screen, imaging, HUVEC, IL-1B stimulus, high-content imaging | HUVEC IL-1B NFkB p65 nuclear translocation imaging | inhibition, % at 2 µM | actives 0.43% (n = 94,000);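 active means inhibition above about 30% together with a positive call from visual inspection of the well image, limit read from the data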;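 further: nuclear over cytoplasmic p65 intensity ratio measured by imaging; 0% = IL-1B stimulated DMSO wells and 100% = unstimulated DMSO wells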
IL1B NFkB pot = enhancers of NFkB p65 translocation in HUVEC – imaging, IL-1B stimulus, high-content imaging, primary screen; HUVEC IL-1B NFkB p65 nuclear translocation imaging; activation, % at 2 µM; actives 0.3% (n = 94,000); AID 819, 2007;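 active means activation above 40%, about the mean plus 3 SD, also judged a hit on visual image review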;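 further: percent activation is computed from the nuclear over cytoplasmic p65 intensity ratio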
HUVEC tox IL1B = cytotoxicity in IL-1B stimulated HUVEC, primary screen, cytotoxicity control for IL-1B NFkB translocation project, imaging, Hoechst nuclear count, IL-1B stimulus; AID 845, 2007; actives 0.41% (n = 94,000); HUVEC cell count loss; cell count reduction, % at 2 µM;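 active means cell count reduction more than 3 SD above the screen-wide mean, cut at about 70% in these data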;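 further: normalized per plate to untreated control cells as the no-loss baseline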
Phagocytosis inh = inhibitors of macrophage phagocytosis, primary screen, imaging, J774A.1 cells, IgG beads; J774A.1 macrophage IgG-bead phagocytosis; actives 0.07% (n = 110,000); inhibition, % at 5 µM;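 active means inhibition above the mean of the plate negative controls plus 5 SD, cut at about 13% in these data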;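 further: phagocytic index as fraction of beads internalized from green versus red external bead signal; plate controls were DMSO negative control for no effect and cytochalasin-D positive control for full effect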
VCAM1 TNFa inh = inhibitors of TNFa-induced VCAM1 expression, primary screen, imaging, HUVEC, TNFa stimulus, immunofluorescence. inhibition, % at 2 µM. HUVEC TNFa-induced VCAM-1 immunofluorescence, high-content imaging. actives 0.48% (n = 95,000). AID 802, 2007;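 active means inhibition above the batch mean plus 3 SD, with images confirmed as a hit by eye, cut at about 37% in these data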;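 further: 0% = TNF-stimulated DMSO wells and 100% = unstimulated control wells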
TNFa cytotox = cytotoxicity in TNFa-stimulated HUVEC, primary screen, cytotoxicity control for VCAM1 expression modulator project, imaging, Hoechst nuclei count; actives 0.17% (n = 93,000); AID 848, 2007; cell count reduction, % at 2 µM; HUVEC TNFalpha-stimulated, Hoechst cell count;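 active means cell count reduction exceeding the screen mean by over 5 SD, scaled to untreated wells per plate, cut at about 78% in these data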;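 further: cells counted after 24 h of TNF alpha exposure following the 1 h pretreatment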
* marks the source's active call; other numbers are inactive results; [ ] = dose if it differs, or a comment.

Screening CCOc1ccc(NC(=O)c2cccc3c2C(=O)N(CCOC)C3)cc1 returned IL1B NFkB inh 9.8, IL1B NFkB pot -9.8, HUVEC tox IL1B -19.1, Phagocytosis inh -2.3, VCAM1 TNFa inh -8.9 and TNFa cytotox 6.2.
`CCCCC[n+]1ccn(-c2nc3ccccc3nc2[N-]S(=O)(=O)c2ccc(C)cc2)c1` gave IL1B NFkB inh 98.5*, IL1B NFkB pot -98.5, HUVEC tox IL1B 82.3*, VCAM1 TNFa inh 13.9 and TNFa cytotox 5.9.
Screening CS(=O)(=O)Nc1ccc2c(c1)C(=O)OC2 returned IL1B NFkB inh -57.5, IL1B NFkB pot 57.5*, HUVEC tox IL1B -10.6, Phagocytosis inh 0.1, VCAM1 TNFa inh 4.1 and TNFa cytotox -10.1.
Screening Cc1cc(C)c2nc(C(F)(F)F)nc(NCCCN3CCCC3=O)c2c1 returned IL1B NFkB inh 30.9*, IL1B NFkB pot -30.9, HUVEC tox IL1B 0.0, Phagocytosis inh 1.2, VCAM1 TNFa inh 0.6 and TNFa cytotox 7.0.
CCOC(=O)C1CCN(C(=O)c2ccc(Cl)c(Cl)c2)CC1 was read as IL1B NFkB inh 99.0*, IL1B NFkB pot -99.0, HUVEC tox IL1B 93.5*, Phagocytosis inh -0.5, VCAM1 TNFa inh 5.0 and TNFa cytotox -10.1.
Screening COc1ccc2[nH]c3c(N4CC(C)OC(C)C4)ncnc3c2c1 (stereo not drawn) returned IL1B NFkB inh -7.6, IL1B NFkB pot 7.6, HUVEC tox IL1B 2.7, Phagocytosis inh -1.5, VCAM1 TNFa inh 6.3 and TNFa cytotox -34.2.
Screening CCOc1cc(N2CCOCC2)c(OCC)cc1NC(=O)COC(=O)c1ccccc1C returned Phagocytosis inh -2.1.
Screening Cc1nc2c(=O)n(C)c(=O)n(C)c2nc1Cl returned Phagocytosis inh -1.4.
Cc1ccc(C)n1-c1ccc(N2CCOCC2)cc1 was read as IL1B NFkB inh 3.4, IL1B NFkB pot -3.4, HUVEC tox IL1B -4.8, Phagocytosis inh 0.1, VCAM1 TNFa inh -8.5 and TNFa cytotox 6.6.
Screening COC(=O)c1ccc(COc2ccccc2/C=C(\C#N)C(=O)Nc2c(C)cccc2C)cc1 returned Phagocytosis inh 3.0.
`Cc1nc2ccc(NC(=O)c3cc(S(=O)(=O)N4CCOCC4)ccc3C)cc2s1` gave IL1B NFkB inh -8.0, IL1B NFkB pot 8.0, HUVEC tox IL1B 7.3, Phagocytosis inh -1.0, VCAM1 TNFa inh 2.8 and TNFa cytotox -28.5.
`Cc1ccsc1C(=O)Nc1ccccc1N1CCOCC1` gave IL1B NFkB inh -11.9, IL1B NFkB pot 11.9, HUVEC tox IL1B -16.7, Phagocytosis inh 1.0, VCAM1 TNFa inh -3.4 and TNFa cytotox -11.7.
Screening CCCS(=O)(=O)N1CCC(C(=O)NC2CCCC(C)C2C)CC1 (stereo not drawn) returned IL1B NFkB inh -45.9, IL1B NFkB pot 45.9*, HUVEC tox IL1B -14.4, Phagocytosis inh -0.1, VCAM1 TNFa inh 2.2 and TNFa cytotox -11.9.
Cc1ccc(C(=O)Nc2ccc(O)cc2C(=O)O)cc1 was read as IL1B NFkB inh -2.1, IL1B NFkB pot 2.1, HUVEC tox IL1B 10.8, Phagocytosis inh -0.6, VCAM1 TNFa inh -11.3 and TNFa cytotox -8.6.
O=C(O)c1cc(NCc2ccc3c(c2)OCO3)ccc1N1CCOCC1 was read as IL1B NFkB inh 54.5*, IL1B NFkB pot -54.5, HUVEC tox IL1B -24.5, Phagocytosis inh -0.8, VCAM1 TNFa inh 2.0 and TNFa cytotox -15.5.
CC(=O)Nc1ccc(NC2(C)C(=O)c3ccccc3C2=O)cc1 was read as IL1B NFkB inh 2.4, IL1B NFkB pot -2.4, HUVEC tox IL1B -6.5, Phagocytosis inh -1.3, VCAM1 TNFa inh 92.8* and TNFa cytotox 87.6*.
Screening Cc1cc(S(=O)(=O)Nc2ccc(F)cc2)c(C)s1 returned IL1B NFkB inh 11.6, IL1B NFkB pot -11.6, HUVEC tox IL1B 89.2*, Phagocytosis inh -0.9, VCAM1 TNFa inh -9.7 and TNFa cytotox -10.2.
`CCN(CC(=O)NCc1ccccn1)S(=O)(=O)c1ccc(Cl)cc1` gave IL1B NFkB inh -1.6, IL1B NFkB pot 1.6, HUVEC tox IL1B -6.9, Phagocytosis inh 3.2, VCAM1 TNFa inh 16.6 and TNFa cytotox 78.6*.
O=C(CCn1cnc2ccccc2c1=O)Nc1nc2c(s1)CCCC2 was read as IL1B NFkB inh 3.4, IL1B NFkB pot -3.4, HUVEC tox IL1B -35.4, Phagocytosis inh 40.8*[artifact], VCAM1 TNFa inh 4.4 and TNFa cytotox 6.7.
`O=C(Nc1nccs1)c1cccc(N2C(=O)c3cccc4c([N+](=O)[O-])ccc(c34)C2=O)c1` gave IL1B NFkB inh -10.2, IL1B NFkB pot 10.2, HUVEC tox IL1B 1.7, Phagocytosis inh 0.5, VCAM1 TNFa inh 61.6* and TNFa cytotox -0.9.
`CN(CCOc1ccccc1)S(=O)(=O)c1ccc2oc3ccccc3c2c1` gave IL1B NFkB inh 12.7, IL1B NFkB pot -12.7, HUVEC tox IL1B -65.2, Phagocytosis inh -2.8, VCAM1 TNFa inh -16.1 and TNFa cytotox -18.3.
For O=C(COC(=O)CCC(=O)c1cccs1)Nc1cccc(S(=O)(=O)N2CCOCC2)c1 the results were IL1B NFkB inh 5.5, IL1B NFkB pot -5.5, HUVEC tox IL1B 1.3, VCAM1 TNFa inh 11.4 and TNFa cytotox 3.7.
`C=CCn1c(CCNC(=O)c2cccs2)nnc1SCC(=O)Nc1cccc(F)c1` gave IL1B NFkB inh -7.4, IL1B NFkB pot 7.4, HUVEC tox IL1B 2.5, Phagocytosis inh -0.5, VCAM1 TNFa inh 5.2 and TNFa cytotox -19.2.
Screening CCOC(=O)C(Cc1ccccc1)NC(C)=O (stereo not drawn) returned IL1B NFkB inh 15.7, IL1B NFkB pot -15.7, HUVEC tox IL1B 92.4*, Phagocytosis inh -2.4, VCAM1 TNFa inh 29.6 and TNFa cytotox -3.7.
`Cc1cc(/C=C(\C#N)C(=O)NCc2ccco2)c(C)n1C1CCCC1` gave IL1B NFkB inh -21.4, IL1B NFkB pot 21.4, HUVEC tox IL1B -5.3, Phagocytosis inh -1.8, VCAM1 TNFa inh 18.1 and TNFa cytotox -9.4.
`O=C1C=CC(=O)N1N(c1ccccc1)c1ccccc1` gave Phagocytosis inh 0.3.
Screening CN(C)S(=O)(=O)N(CC(=O)Nc1ccccc1F)c1ccccc1 returned IL1B NFkB inh -5.7, IL1B NFkB pot 5.7, HUVEC tox IL1B 78.8*, VCAM1 TNFa inh 12.6 and TNFa cytotox -3.7.
Screening COC(=O)C1=C(C)N(c2ccc(S(N)(=O)=O)cc2)C(=O)C1 returned IL1B NFkB inh 6.4, IL1B NFkB pot -6.4, HUVEC tox IL1B -4.1, Phagocytosis inh 1.2, VCAM1 TNFa inh 11.2 and TNFa cytotox -17.5.
Cc1ccc(C2CC2C(=O)NNC(=S)Nc2cccc(Cl)c2)cc1 (stereo not drawn) was read as IL1B NFkB inh 6.2, IL1B NFkB pot -6.2, HUVEC tox IL1B 71.1*, VCAM1 TNFa inh -1.0 and TNFa cytotox -8.1.
CC(OC(=O)CN1C(=O)NC(C)(C)C1=O)C(=O)c1ccccc1 (stereo not drawn) was read as IL1B NFkB inh -2.3, IL1B NFkB pot 2.3, HUVEC tox IL1B -6.0, Phagocytosis inh -0.5, VCAM1 TNFa inh -12.5 and TNFa cytotox -21.1.
CCCCCC(=O)NC(NC(=S)N1CCOCC1)C(Cl)(Cl)Cl (stereo not drawn) was read as IL1B NFkB inh -8.8, IL1B NFkB pot 8.8, HUVEC tox IL1B -14.4, VCAM1 TNFa inh 0.5 and TNFa cytotox -14.5.
